# From PubChem BioAssay AID2845 (The Scripps Research Institute Molecular Screening Center, 2010)
# About 2,000 (87%) of roughly 2,300 compounds were called active. Cut-off read from the data, not from the text of the source: active = activation above about 49%; inactive = the rest. So high a share suggests a set chosen from earlier hits. A selection follows.
# Target: Aryl hydrocarbon receptor (Homo sapiens) (UniProt P35869)
# Experiment: AHR activators, confirmation, cell-based, luminescence, luciferase reporter, human (AID 2845);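 note: HepG2 hepatoma cells carrying a DRE-driven firefly luciferase reporter; 0% = vehicle wells and 100% = reference agonist wells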
# Details: human cells, AHR-responsive luciferase reporter, at 9 µM, stronger effect = higher value
# Aryl hydrocarbon receptor (Homo sapiens), sequence (P35869 whole entry, looked up): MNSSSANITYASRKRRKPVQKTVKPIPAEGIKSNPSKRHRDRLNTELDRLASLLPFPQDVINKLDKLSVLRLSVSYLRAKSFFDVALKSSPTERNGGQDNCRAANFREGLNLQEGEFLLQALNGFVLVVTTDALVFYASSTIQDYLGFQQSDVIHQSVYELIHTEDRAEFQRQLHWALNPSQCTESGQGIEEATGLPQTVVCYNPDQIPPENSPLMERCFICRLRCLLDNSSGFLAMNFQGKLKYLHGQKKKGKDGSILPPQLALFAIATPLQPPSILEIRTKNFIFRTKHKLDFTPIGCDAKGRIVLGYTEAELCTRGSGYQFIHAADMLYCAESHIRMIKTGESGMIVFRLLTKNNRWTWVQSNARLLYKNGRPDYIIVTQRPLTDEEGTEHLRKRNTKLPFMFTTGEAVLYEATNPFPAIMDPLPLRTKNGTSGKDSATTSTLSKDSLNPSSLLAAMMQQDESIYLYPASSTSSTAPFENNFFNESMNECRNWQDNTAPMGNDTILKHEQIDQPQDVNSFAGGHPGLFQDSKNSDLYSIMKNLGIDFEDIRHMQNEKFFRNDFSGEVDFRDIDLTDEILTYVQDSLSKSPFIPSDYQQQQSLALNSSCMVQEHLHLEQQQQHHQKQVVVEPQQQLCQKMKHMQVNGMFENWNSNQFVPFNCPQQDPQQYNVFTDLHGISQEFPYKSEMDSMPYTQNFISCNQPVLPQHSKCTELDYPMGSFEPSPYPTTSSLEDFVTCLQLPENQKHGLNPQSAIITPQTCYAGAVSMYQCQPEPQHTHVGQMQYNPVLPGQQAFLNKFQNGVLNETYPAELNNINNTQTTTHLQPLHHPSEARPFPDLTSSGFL
row,SMILES,activation
1,CSc1ncccc1C(=O)Nc1nc2ccc(F)cc2s1,-8.12% (inactive)
2,N#C/C(=C(/O)COc1cccc2ccccc12)c1nc2ccccc2[nH]1,84.1% (active)
3,C/C(=N\NC(=O)c1cccnc1)c1ccc(-n2ccnc2)cc1,86.3% (active)
4,Nc1[nH][nH]c(=O)c1N=Nc1ccc2c(c1)OCO2,74.9% (active)
5,O=C(CCCCn1c(=O)[nH]c2ccccc2c1=O)NCc1ccc2c(c1)OCO2,56.1% (active)
6,COc1cc(NC(=O)c2ccc(-c3csc(C)n3)cc2)c(OC)cc1Cl,119% (active)
7,CCNC(=S)N1CCC(c2nc3cc(C)c(C)cc3[nH]2)CC1,25.5% (inactive)
8,Cc1nnc(NC(=O)/C=C/c2ccco2)s1,127% (active)
9,CCn1c(NC(=O)c2nn(C)cc2Br)nc2ccccc21,70.7% (active)
10,COc1ccc(OC)c(-c2csc(-c3cccs3)n2)c1,94.4% (active)
11,COc1cccc(-n2c(SCC(=O)NC3CCCCC3)nc3n[nH]c(C)c3c2=N)c1,83.7% (active)
12,O=C(N/N=C/c1c[nH]c2ccccc12)c1cc2ccccc2o1,42.3% (inactive)
13,CC(C)n1cnc2c(Nc3cccc(Cl)c3)nc(N(CCO)CCCO)nc21,11.4% (inactive)
14,Cc1nn2c3cc(N4CCOCC4)ccc3nc2c2ccccc12,85% (active)
15,COc1ccc(C(=O)Nc2ccccc2C(=O)N/N=C/c2ccccc2OC)cc1,66.5% (active)
16,CCOC(=O)N1CCN(C(=O)c2cc3c(-c4ccc(Cl)cc4)nn(C)c3s2)CC1,85.9% (active)
17,O=C(Nc1ccc(OC(F)(F)F)cc1)c1ccc2c(c1)no[n+]2[O-],127% (active)
18,O=C(Nc1cc(S(=O)(=O)Nc2ccc(Cl)cc2)ccc1O)c1ccc(F)cc1F,103% (active)
19,Cc1csc(NC(=S)Nc2cccc(Cl)c2)n1,98.7% (active)
20,COCCNc1nc(-c2ccccc2)nc2c1oc1ccccc12,121% (active)
21,Cn1cc(Cl)c(C(=O)NNC(=S)Nc2cccc(Cl)c2)n1,75.4% (active)
22,NC(=O)Nc1ccccc1C(=O)NCCc1ccccc1,106% (active)
23,Cc1c(C(=O)NCC(c2ccco2)N2CCCC2)oc2ccc(Cl)cc12 (configuration not stated),75.5% (active)
24,Cc1nc2sc(C(=O)c3ccccc3)c(N)c2c2c1CCCC2,97.5% (active)
25,CCC(C)NCC(=O)Nc1ccc([N+](=O)[O-])cc1C(=O)Nc1ccccc1F (configuration not stated),88.2% (active)
26,C/C(=N/NC(=S)Nc1ccccc1)c1ccc2c(c1)OCO2,16% (inactive)

row,SMILES,activation
1,S=c1nc2ccccc2c2nc(-c3cccnc3)[nH]n12,125% (active)
2,S=c1[nH]nc(-c2cc(-c3ccsc3)n[nH]2)n1-c1ccccc1,103% (active)
3,CCC(=O)NC(=S)Nc1ccc(NC(=O)c2ccco2)c(Cl)c1,82% (active)
4,Cn1c(C(=O)NCCc2ccsc2)cc2c(=O)n(C)c3ccccc3c21,65.4% (active)
5,O=C(Nc1cccc(Br)c1)c1ccc2snnc2c1,74.4% (active)
6,c1cnc(N2CCN(c3ccc4ccccc4n3)CC2)nc1,96.5% (active)
7,COc1ccc(NC(=O)c2ccco2)cc1NC(=O)c1ccc(C#N)cc1F,71.7% (active)
8,O=C(Cn1c(NCCO)nc2ccccc21)c1ccc(Cl)cc1Cl,115% (active)
9,COc1ccc(Nc2nc(-c3ccccc3)cs2)cc1,91.2% (active)
10,Cc1cc(N2CCOCC2)nc(-c2ccc(Br)cc2)n1,60.3% (active)
11,COc1ccc(C2NC(=O)c3ccccc3N2)cc1 (configuration not stated),39.3% (inactive)
12,COc1ccc(Cl)cc1C(=O)Nc1ccc(N(C)C(C)=O)cc1,78.6% (active)
13,Cc1ccnc(-n2sc3ccccc3c2=O)n1,55.4% (active)
14,COc1ccccc1N1CCN(C(=O)c2cc3c(-c4ccc(Cl)cc4)nn(C)c3s2)CC1,102% (active)
15,Cc1cccc(NC(=O)Nc2ccc3c(c2)OCO3)n1,123% (active)
16,Cc1ccnc(NC(=O)c2ccc(Cl)c([N+](=O)[O-])c2)c1,60.8% (active)
17,COc1cc(/C=N/N=C(\N)c2nonc2N)cc(OC)c1OC,101% (active)
18,COc1ccc2nc(Nc3nc(-c4ccncc4)cs3)sc2c1,101% (active)
19,CCc1nc(Nc2ccc3nccnc3c2)c2oc3ccccc3c2n1,120% (active)
20,CN(C)c1nc(Nc2ccc(Cl)c(Cl)c2)nc(N(C)C)n1,129% (active)
21,O=C(N/N=C/c1ccco1)c1ccc(C(=O)N/N=C/c2ccco2)o1,73.2% (active)
22,COc1cccc(OC)c1C(=O)Nc1ccc(N2CCCCC2)cc1,80.7% (active)
23,CC(C)n1ncc2c(C(=O)Nc3ccc(CC#N)cc3)cc(C3CC3)nc21,25.4% (inactive)
24,Cc1nn(Cc2ccc(Cl)cc2)c(Cl)c1/C=N/NC(=O)c1cccnc1,74.2% (active)
25,CCOC(=O)c1nc(-c2ccc3c(c2)OCO3)[nH]c1C,68.3% (active)
26,Cc1nn(-c2ccccc2)c2[nH]c(C(F)(F)F)cc(=O)c12,52.9% (active)

row,SMILES,activation
1,COc1cc2ccccc2cc1C(=O)Nc1ccc(N2CCOCC2)cc1,118% (active)
2,Cc1cccc(NC(=O)c2ccc3ccccc3n2)n1,128% (active)
3,O=C(Nc1ccc(Cl)cn1)c1cnn2cccnc12,179% (active)
4,Cc1ccc(Cl)cc1NC(=O)C1CCCN(c2cnccn2)C1 (configuration not stated),90.8% (active)
5,COc1ccccc1NC(=O)C1=C(C)NC2=C(C(=O)CCC2)C1c1ccc(C)o1 (configuration not stated),110% (active)
6,CN(C)S(=O)(=O)Oc1ccccc1C(=O)Nc1ccccc1Cl,99.1% (active)
7,O=C(Nc1ccc(-c2csc(Nc3cccc(C(F)(F)F)c3)n2)cc1)c1cccc(C(F)(F)F)c1,4.55% (inactive)
8,Brc1ccc(-c2noc(-c3ccccc3)n2)o1,162% (active)
9,CCN(CC)C(=O)Oc1ccc(Br)cc1C(=O)Nc1ccc(F)c(Cl)c1,124% (active)
10,CCSc1ccccc1C(=O)Nc1ccc2c(c1)OCO2,101% (active)
11,C=CCNC(=O)CSc1nc2sc(C)c(C)c2c(=O)[nH]1,53% (active)
12,O=C(NCCCn1ccnc1)c1cc(-c2ccccc2)on1,323% (active)
13,O=C(CSc1ccccn1)Nc1nc2c(ccc3ccccc32)s1,130% (active)
14,Cc1ccc(NC(=O)NNC(=O)c2sccc2-n2cccc2)cc1,101% (active)
15,NS(=O)(=O)c1ccc(-c2ccc(/C=C3\SC(=O)NC3=O)o2)cc1,116% (active)
16,O=C(Nc1ccc(C2CC2(Cl)Cl)cc1)c1cccc([N+](=O)[O-])c1 (configuration not stated),96.2% (active)
17,CCn1ccnc1CN(C)Cc1nc(-c2ccc3c(c2)OCO3)no1,79.9% (active)
18,O=C(Nc1ccc(C(F)(F)F)cc1)c1cccc(-n2cnnn2)c1,106% (active)
19,Cc1ccc(NC(=O)Nc2cccnc2)cc1,67.7% (active)
20,CCCCC(=O)Nc1ccc(C(=O)Nc2cc(C(F)(F)F)ccc2Cl)cc1,92.7% (active)
21,O=C(Cn1cncn1)N/N=C/c1c2ccccc2cc2ccccc12,73.7% (active)
22,NNc1nc2c(Cl)cccc2s1,57.5% (active)
23,O=C(NC1CC1)C1=C[C@H](c2c[nH]c3ccccc23)C[C@H](OCc2ccc(CO)cc2)O1,27.6% (inactive)
24,CC1Cc2ccccc2N1C(=O)CSc1nnc(C2CC2)n1C (configuration not stated),47.2% (active)
25,Clc1ccc(Nc2nc(-c3cccs3)cs2)nc1,141% (active)
